{
  "source": "PubChem BioAssay AID2314",
  "about": "(National Center for Advancing Translational Sciences (NCATS), 2010)",
  "note": "“And” between values parts separate entries of the source, which are not always exact repeats. Equal values may be shown once. About 37,000 (12%) of roughly 300,000 compounds were called active. This excerpt belongs to a sample that is enriched for actives. Values without a mark were called inactive. No stated cut-off is given here; in the data, active means max response mostly above about 13% (no sharp cut-off); inactive means mostly below about 14%.",
  "data": [
    {"experiment": "Cycloheximide Counterscreen for Small Molecule Inhibitors of Shiga Toxin; further: read at 38.3 µM for the half of the compounds with a filed dose; 0% is about no effect", "settings": "cell reporter, cycloheximide protein synthesis inhibition counterscreen; hits give high values", "values": [
      {"smiles": "COc1cccc(/C=N/Nc2cc(C)nc(-c3ccccc3O)n2)c1O", "max response": "28.6% (active)"},
      {"smiles": "O=C(OCc1ccc(Br)cc1)c1cccc(-c2nnc(-c3ccccc3)o2)c1", "max response": "13.9%"},
      {"smiles": "CSc1ccc(C#N)cc1NC(=O)c1ccc(Cl)cc1", "max response": "6.79%"},
      {"smiles": "COc1cc(NS(=O)(=O)c2ccc3ccccc3c2)c2ncccc2c1", "max response": "-1.06% and -1.79%"},
      {"smiles": "CCOCCCN(C)C1CCN(C(=O)c2oc3ccccc3c2NC(=O)Cc2cccc([N+](=O)[O-])c2)CC1", "max response": "-8.08%"},
      {"smiles": "CC(C)(C)C(=O)OCc1nc(-c2ccc(O)c(O)c2)cs1", "max response": "5.11%"},
      {"smiles": "Cc1nc(N)nc(SCc2ccc([N+](=O)[O-])cc2)c1N", "max response": "-1.9%"},
      {"smiles": "CC1CCN(C(=O)Cn2nnnc2CN2CCOCC2)CC1", "max response": "-2.13%"},
      {"smiles": "CCOC(=O)C1(CCOc2ccccc2)CCN(Cc2cc(OC)cc(OC)c2)CC1", "max response": "-1.48%"},
      {"smiles": "CCOC(=O)c1c(-c2ccccc2)oc2cc(Br)c(O)c(C=O)c12", "max response": "5.72%"},
      {"smiles": "Cc1ccc(C)c(C(=O)N2CCC(n3nccc3NC(=O)C3CC3)CC2)c1", "max response": "-2.23%"},
      {"smiles": "O=C(CCS(=O)(=O)Cc1ccccc1)Nc1ccc2c(c1)OCCO2", "max response": "-1.91%"},
      {"smiles": "CC(C)COC(=O)c1ccc(NC(=O)C2C3C=CC(C3)C2C(=O)O)cc1", "note": "(stereo unspecified)", "max response": "29% (active)"},
      {"smiles": "Cc1ccc(N=Nc2c(C)[nH]n(-c3ccccc3)c2=O)cc1", "max response": "7.15%"},
      {"smiles": "CCCn1cc(S(=O)(=O)c2ccc(C)cc2)c(=O)c2cc(OCC)ccc21", "max response": "-2.9%"},
      {"smiles": "CC1CC(C)CN(C(=O)C2CC(=O)N(c3ccc(F)cc3)C2)C1", "note": "(stereo unspecified)", "max response": "-5.15%"},
      {"smiles": "Cc1ccc(Nc2nc(N3CCOCC3)nc(N3CCOCC3)n2)cc1Cl", "max response": "-3.32%"},
      {"smiles": "COC(=O)c1ccccc1NC(=O)C1CCN(S(=O)(=O)c2cc(OC)ccc2OC)CC1", "max response": "-2.41%"},
      {"smiles": "COCCN1CCN(C(=O)c2cc(COc3ccc(F)cc3Cl)on2)CC1", "max response": "20.2% (active)"},
      {"smiles": "COc1ccc2ccccc2c1/C=N/NC(=O)c1cc(C)[nH]n1", "max response": "-1.72%"},
      {"smiles": "Cc1cc(C)c(C#N)c(SCc2ccc3c(c2)OCO3)n1", "max response": "-2.14%"},
      {"smiles": "O=C1c2ccccc2C(=O)N1CCC(O)C[N+](=O)[O-]", "note": "(stereo unspecified)", "max response": "-2.75%"},
      {"smiles": "CC(C)(C)c1cc(C(=O)NN)n(Cc2ccc(Cl)cc2Cl)n1", "max response": "-2.75%"},
      {"smiles": "COc1ccc(-c2c(C)cc3oc(=O)cc(-c4ccccc4)c3c2C)cc1C=O", "max response": "19.9%"},
      {"smiles": "O=C1c2ccccc2C(=O)N1CCOc1ccc(F)cc1", "max response": "34.9% (active)"},
      {"smiles": "O=c1[nH]n(-c2ccc([N+](=O)[O-])cc2)c(=O)c2ccccc12", "max response": "-2.65%"},
      {"smiles": "CCn1c(SCC(=O)NC2CC2)nnc1-c1ccccc1OC", "max response": "-2.41%"},
      {"smiles": "O=C(CNC(=O)c1cc2c(s1)CCC2)Nc1ccccc1Br", "max response": "28.4% (active)"},
      {"smiles": "CC(C)n1c(=O)[nH]c2cc(C(=O)Nc3ccccc3)ccc21", "max response": "-2.19%"},
      {"smiles": "CC(=O)Nc1ccc(S(=O)(=O)Nc2cccc(NC(=O)C(C)(C)C)c2)cc1", "max response": "4.2%"},
      {"smiles": "COc1ccccc1-c1cnn2c(N3CCOCC3)cc(C)nc12", "max response": "52% (active)"},
      {"smiles": "COc1cc(NC(=O)C2=CC(c3ccc(C)cc3)=NS(=O)(=O)N2C)cc(OC)c1OC", "max response": "-1.64%"},
      {"smiles": "Oc1c(Cl)cc(Cl)cc1/C=N/c1ncn[nH]1", "max response": "-3.31%"},
      {"smiles": "Oc1ccc(/C=N/NC2=NCCCCC2)c(O)c1", "max response": "42% (active)"},
      {"smiles": "COC(=O)c1ccc(CNC(=O)C2CCC(=O)N(Cc3cccc(F)c3)C2)cc1", "note": "(stereo unspecified)", "max response": "0.912%"},
      {"smiles": "COc1ccc(/C(N)=N/OC(=O)Oc2ccccc2)cc1", "max response": "-4.11%"},
      {"smiles": "Cc1ccc(Cl)cc1NC(=O)C1CCN(S(C)(=O)=O)CC1", "max response": "8.41%"},
      {"smiles": "Cc1nc(COc2cccc(Cl)c2)sc1C(=O)/C=C/N(C)C", "max response": "40.9% (active)"},
      {"smiles": "Cc1noc(C)c1CCC(=O)O", "max response": "-2.43%"},
      {"smiles": "CCOc1cc2[nH]c(=S)n(Cc3ccc(C(=O)N4CCN(C)CC4)cc3)c(=O)c2cc1OCC", "max response": "-1.74%"},
      {"smiles": "CCCCCCC(=O)Nc1nc(C)c(-c2csc(Nc3cccc(OC)c3)n2)s1", "max response": "-1.06%"},
      {"smiles": "O=C(Nc1nc(-c2ccncc2)cs1)C1COc2ccccc2O1", "note": "(stereo unspecified)", "max response": "-3.21%"},
      {"smiles": "O=C(NCCCn1ccnc1)/C(=C\\c1ccccc1F)NC(=O)c1ccccc1", "max response": "-1.78%"},
      {"smiles": "Cn1cccc1-c1nc2ccccc2n1C", "max response": "18% (active)"},
      {"smiles": "Cc1nc(-c2ccc(F)cc2)c(CC(=O)N2CCN(S(=O)(=O)c3ccc(F)cc3)CC2)s1", "max response": "-1.12%"},
      {"smiles": "CCSc1nnc(NC(=O)Cc2ccccc2OC)s1", "max response": "7.43%"}
    ]}
  ]
}
